Test results as given in ChEMBL document CHEMBL1961873, “Compounds: GSK PKIS; Assays: Nanosyn kinase panel” (2012).

Columns and labels:
[1] = target: T1, Serine/threonine-protein kinase Nek9 (Homo sapiens) (UniProt Q8TD19); details: at 1 µM;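 also: each value is a mean percent inhibition of NEK9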
T1 sequence (whole entry): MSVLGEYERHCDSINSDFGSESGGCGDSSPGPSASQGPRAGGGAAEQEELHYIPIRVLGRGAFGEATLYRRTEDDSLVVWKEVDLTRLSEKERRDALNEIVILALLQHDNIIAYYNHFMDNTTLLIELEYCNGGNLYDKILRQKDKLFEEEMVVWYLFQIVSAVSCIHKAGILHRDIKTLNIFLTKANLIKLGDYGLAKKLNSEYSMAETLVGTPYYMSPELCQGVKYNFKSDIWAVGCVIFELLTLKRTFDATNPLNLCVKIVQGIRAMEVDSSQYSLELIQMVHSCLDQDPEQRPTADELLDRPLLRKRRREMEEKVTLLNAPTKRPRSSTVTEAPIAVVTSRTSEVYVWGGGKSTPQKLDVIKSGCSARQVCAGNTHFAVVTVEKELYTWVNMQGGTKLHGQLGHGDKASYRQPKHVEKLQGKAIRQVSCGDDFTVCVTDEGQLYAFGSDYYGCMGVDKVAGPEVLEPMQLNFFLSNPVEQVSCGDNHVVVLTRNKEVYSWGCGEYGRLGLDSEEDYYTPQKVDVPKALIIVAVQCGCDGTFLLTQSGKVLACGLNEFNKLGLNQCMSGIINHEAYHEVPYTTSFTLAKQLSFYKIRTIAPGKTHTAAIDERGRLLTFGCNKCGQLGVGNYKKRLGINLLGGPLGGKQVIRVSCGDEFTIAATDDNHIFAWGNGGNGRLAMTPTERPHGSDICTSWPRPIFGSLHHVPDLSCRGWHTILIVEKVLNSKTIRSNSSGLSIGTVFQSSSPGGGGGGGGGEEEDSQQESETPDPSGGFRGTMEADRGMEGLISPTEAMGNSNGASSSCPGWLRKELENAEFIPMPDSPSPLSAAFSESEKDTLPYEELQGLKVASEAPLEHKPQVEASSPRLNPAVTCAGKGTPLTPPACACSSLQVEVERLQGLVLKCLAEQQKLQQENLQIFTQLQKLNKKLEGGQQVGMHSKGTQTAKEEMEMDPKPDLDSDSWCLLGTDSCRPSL

[2] = target: Serine/threonine-protein kinase PLK1 (Homo sapiens) (UniProt P53350); details: at 0.1 µM
[3] = target: Serine/threonine-protein kinase PLK1 (Homo sapiens) (UniProt P53350); details: at 1 µM
[4] = target: T2, Dual specificity protein kinase TTK (Homo sapiens) (UniProt P33981); details: at 0.1 µM
T2 sequence (whole entry): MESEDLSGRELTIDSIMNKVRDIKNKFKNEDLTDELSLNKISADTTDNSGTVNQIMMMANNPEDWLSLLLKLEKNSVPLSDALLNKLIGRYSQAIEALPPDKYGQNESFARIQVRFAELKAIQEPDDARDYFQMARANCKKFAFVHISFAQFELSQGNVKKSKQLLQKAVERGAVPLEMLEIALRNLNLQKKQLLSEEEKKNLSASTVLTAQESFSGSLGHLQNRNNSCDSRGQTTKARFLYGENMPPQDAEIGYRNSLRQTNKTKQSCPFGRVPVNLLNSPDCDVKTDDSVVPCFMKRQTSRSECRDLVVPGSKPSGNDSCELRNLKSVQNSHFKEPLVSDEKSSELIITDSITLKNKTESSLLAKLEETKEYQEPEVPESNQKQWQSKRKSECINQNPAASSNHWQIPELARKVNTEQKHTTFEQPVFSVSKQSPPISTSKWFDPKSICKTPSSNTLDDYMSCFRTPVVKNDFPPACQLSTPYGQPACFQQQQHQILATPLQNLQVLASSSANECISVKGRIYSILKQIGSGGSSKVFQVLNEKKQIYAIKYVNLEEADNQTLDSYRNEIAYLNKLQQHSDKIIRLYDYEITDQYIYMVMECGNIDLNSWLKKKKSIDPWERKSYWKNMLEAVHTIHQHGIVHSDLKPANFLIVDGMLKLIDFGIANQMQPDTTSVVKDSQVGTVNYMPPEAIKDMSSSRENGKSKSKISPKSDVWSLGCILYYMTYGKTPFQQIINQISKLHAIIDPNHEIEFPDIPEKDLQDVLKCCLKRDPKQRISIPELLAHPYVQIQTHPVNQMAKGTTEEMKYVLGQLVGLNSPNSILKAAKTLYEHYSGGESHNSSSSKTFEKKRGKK

[5] = test system: T3, Receptor-type tyrosine-protein kinase FLT3 (Homo sapiens), P36888 [D835Y]; details: at 1 µM
T3 sequence (whole entry): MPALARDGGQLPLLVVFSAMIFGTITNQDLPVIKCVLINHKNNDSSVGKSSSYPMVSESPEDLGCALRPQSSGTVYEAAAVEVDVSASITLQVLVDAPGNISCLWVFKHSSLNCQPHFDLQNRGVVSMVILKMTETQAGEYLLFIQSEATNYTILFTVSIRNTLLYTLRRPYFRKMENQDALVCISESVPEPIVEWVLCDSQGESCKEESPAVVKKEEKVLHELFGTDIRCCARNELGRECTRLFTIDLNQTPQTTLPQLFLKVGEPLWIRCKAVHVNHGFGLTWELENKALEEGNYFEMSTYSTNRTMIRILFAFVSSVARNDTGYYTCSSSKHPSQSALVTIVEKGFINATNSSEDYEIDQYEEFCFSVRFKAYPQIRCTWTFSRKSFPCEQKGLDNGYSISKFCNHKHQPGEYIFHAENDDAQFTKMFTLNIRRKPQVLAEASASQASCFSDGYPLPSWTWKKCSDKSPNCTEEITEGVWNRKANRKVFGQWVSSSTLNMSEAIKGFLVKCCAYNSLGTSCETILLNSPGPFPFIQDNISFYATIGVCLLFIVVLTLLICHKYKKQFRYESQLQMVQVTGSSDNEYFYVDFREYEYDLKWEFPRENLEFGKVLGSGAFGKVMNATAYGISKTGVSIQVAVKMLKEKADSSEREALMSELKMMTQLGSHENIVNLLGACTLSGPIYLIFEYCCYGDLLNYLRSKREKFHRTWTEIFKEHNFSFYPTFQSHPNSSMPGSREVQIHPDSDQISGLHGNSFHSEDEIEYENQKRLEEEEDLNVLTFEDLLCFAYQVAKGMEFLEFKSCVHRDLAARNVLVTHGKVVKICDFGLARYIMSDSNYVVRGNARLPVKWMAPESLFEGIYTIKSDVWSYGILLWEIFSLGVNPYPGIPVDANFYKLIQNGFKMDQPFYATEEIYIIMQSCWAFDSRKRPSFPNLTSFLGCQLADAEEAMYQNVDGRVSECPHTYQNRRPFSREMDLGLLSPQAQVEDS

[6] = target: Vascular endothelial growth factor receptor 3 (Homo sapiens) (UniProt P35916); details: at 0.1 µM
[7] = target: Vascular endothelial growth factor receptor 3 (Homo sapiens) (UniProt P35916); details: at 1 µM
[8] = target: Macrophage colony-stimulating factor 1 receptor (Homo sapiens) (UniProt P07333); details: at 0.1 µM
[9] = target: Macrophage colony-stimulating factor 1 receptor (Homo sapiens) (UniProt P07333); details: at 1 µM
[10] = target: Tyrosine-protein kinase Fyn (Homo sapiens) (UniProt P06241); details: at 0.1 µM
Chain of Tyrosine-protein kinase Fyn (Homo sapiens) (P06241 2-537 limits assumed): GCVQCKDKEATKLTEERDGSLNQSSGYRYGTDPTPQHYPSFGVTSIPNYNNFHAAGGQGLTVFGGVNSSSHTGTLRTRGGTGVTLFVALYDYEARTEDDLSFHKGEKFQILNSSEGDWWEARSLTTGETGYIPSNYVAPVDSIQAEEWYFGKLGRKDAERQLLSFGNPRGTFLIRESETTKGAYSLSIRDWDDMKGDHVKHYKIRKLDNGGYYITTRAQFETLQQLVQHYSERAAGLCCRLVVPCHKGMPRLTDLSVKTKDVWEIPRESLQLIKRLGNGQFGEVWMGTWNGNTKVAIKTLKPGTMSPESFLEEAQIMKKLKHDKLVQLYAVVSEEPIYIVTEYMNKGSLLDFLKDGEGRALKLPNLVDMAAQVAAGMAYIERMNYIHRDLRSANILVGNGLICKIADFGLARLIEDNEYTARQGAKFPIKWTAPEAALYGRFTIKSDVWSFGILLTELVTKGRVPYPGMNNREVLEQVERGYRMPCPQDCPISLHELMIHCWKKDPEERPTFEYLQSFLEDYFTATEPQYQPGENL

Chain of Vascular endothelial growth factor receptor 3 (Homo sapiens) (P35916 whole entry): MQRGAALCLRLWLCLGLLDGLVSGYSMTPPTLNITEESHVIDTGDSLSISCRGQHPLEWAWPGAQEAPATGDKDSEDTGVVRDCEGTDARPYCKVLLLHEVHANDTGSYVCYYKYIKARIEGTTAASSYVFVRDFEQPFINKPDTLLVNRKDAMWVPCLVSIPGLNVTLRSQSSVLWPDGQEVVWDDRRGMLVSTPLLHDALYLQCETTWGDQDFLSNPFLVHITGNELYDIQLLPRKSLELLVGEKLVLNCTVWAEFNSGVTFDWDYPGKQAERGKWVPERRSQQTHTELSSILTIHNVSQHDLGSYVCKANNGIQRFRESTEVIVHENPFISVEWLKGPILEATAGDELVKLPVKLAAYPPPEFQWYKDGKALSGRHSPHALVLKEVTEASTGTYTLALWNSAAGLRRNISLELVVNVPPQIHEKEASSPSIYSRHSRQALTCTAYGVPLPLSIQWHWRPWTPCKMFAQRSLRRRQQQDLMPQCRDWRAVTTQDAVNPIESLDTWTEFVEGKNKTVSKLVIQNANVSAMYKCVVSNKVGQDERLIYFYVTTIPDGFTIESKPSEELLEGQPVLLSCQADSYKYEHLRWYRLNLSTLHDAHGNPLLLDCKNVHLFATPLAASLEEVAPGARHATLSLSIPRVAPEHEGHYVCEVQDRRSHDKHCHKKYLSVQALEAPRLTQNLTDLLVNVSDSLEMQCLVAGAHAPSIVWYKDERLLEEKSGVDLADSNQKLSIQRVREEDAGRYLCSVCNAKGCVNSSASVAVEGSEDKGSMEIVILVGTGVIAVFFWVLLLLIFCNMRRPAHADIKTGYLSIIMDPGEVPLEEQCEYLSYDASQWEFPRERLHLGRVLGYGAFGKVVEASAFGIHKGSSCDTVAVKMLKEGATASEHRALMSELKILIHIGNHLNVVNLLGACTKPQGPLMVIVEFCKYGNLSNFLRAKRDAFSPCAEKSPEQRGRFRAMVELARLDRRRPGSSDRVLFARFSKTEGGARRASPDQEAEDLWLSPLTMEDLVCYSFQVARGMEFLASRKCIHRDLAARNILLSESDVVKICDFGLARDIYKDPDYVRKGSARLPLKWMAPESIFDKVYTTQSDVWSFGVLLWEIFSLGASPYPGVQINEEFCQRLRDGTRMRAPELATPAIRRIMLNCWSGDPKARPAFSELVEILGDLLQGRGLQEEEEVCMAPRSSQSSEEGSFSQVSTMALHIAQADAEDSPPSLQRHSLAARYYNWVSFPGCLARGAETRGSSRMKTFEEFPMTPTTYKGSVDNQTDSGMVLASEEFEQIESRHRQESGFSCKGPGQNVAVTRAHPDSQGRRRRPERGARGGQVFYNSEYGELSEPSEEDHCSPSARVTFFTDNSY
Chain of Macrophage colony-stimulating factor 1 receptor (Homo sapiens) (P07333 whole entry): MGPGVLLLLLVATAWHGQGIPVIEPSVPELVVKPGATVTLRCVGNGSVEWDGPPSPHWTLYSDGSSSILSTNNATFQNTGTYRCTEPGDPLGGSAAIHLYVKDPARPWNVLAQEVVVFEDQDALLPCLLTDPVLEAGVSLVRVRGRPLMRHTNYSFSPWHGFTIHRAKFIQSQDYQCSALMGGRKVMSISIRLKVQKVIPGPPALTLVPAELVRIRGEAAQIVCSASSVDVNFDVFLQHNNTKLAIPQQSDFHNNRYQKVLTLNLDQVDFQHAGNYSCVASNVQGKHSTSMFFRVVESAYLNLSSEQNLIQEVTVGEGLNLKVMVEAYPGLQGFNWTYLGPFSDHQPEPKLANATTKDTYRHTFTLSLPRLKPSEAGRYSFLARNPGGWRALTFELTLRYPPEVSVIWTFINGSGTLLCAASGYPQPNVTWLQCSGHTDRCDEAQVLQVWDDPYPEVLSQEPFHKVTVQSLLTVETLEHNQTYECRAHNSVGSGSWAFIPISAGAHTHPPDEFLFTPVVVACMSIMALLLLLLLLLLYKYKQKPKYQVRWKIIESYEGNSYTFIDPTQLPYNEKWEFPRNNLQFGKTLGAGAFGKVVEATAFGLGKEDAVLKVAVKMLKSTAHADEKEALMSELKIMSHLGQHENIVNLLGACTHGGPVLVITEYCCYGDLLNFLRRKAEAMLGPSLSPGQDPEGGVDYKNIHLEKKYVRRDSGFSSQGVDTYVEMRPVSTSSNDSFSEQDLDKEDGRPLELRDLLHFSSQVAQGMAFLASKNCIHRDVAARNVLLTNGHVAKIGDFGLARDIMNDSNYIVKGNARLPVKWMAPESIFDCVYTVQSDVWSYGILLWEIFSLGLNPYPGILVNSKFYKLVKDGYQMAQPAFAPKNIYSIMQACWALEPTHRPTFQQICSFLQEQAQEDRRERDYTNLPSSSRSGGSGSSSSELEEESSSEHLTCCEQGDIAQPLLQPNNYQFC
Chain of Serine/threonine-protein kinase PLK1 (Homo sapiens) (P53350 whole entry): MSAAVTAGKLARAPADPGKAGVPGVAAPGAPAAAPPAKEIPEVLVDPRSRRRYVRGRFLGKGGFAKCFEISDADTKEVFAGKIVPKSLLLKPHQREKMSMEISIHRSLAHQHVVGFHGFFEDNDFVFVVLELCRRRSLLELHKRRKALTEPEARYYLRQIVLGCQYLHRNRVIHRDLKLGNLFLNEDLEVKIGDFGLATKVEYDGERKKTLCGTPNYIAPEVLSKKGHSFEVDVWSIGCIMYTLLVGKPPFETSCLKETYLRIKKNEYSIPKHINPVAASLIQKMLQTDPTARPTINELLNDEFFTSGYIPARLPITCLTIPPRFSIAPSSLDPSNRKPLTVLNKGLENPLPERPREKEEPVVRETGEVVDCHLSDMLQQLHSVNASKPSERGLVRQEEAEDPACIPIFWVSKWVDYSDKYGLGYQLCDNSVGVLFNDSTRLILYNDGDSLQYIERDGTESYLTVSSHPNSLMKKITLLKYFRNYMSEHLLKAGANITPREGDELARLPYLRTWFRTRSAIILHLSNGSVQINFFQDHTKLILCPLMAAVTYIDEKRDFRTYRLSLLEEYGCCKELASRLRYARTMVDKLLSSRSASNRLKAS

Row | SMILES | inhibition [1] [%] | inhibition [2] [%] | inhibition [3] [%] | inhibition [4] [%] | inhibition [5] [%] | inhibition [6] [%] | inhibition [7] [%] | inhibition [8] [%] | inhibition [9] [%] | inhibition [10] [%]
1 | COc1ccc(-c2nn3ncccc3c2-c2ccnc(Nc3ccc(Cl)c(C(F)(F)F)c3)n2)cc1 | 6.74 | 0.21 | 3.01 | 5.35 | -6.5 | -0.61 | 3.27 | -1.71 | 5.03 | 3.8
2 | CC1=C(C(=O)Nc2ccc3[nH]ncc3c2)C(c2ccc(Cl)c(Cl)c2)CC(=O)N1 (stereo not given) | 3.13 | 2.57 | 1.43 | 2.15 | 0.84 | -2.61 | 1 | -0.52 | 1.97 | 1.91
3 | CCCN1CCC(Oc2cc(Nc3nc(Nc4cccc(F)c4C(N)=O)c4cc[nH]c4n3)c(OC)cc2Cl)CC1 | -2.13 | 8.91 | 47.5 | 3.35 | -3.06 | 12.3 | 14.6 | -0.53 | 3.9 | 1.38
4 | COc1ccc2cc(-c3c(-c4ccncc4)nc(-c4ccc([S+](C)[O-])cc4)n3C)ccc2c1 (stereo not given) | 0.29 | 1.98 | 4.45 | 4.12 | 5.59 | 1.55 | 0.4 | -0.21 | -0.69 | 3.05
5 | NC(=O)c1ccc(-c2nc(-c3ccccn3)c(-c3ccc4c(c3)OCO4)[nH]2)cc1 | 6.43 | 5.18 | 2.1 | 6.47 | 1.63 | 0.44 | -0.31 | 1.36 | 2.49 | 1.15
6 | COc1ccc(-c2ccncc2)cc1C(N)=O | 2.67 | 5.64 | 6.97 | 5.37 | 3.51 | 3.2 | 2 | 2.6 | 5.33 | 2.01
7 | CS(=O)(=O)CCNCc1ccc(-c2ccc3ncnc(Nc4ccc(OCc5cccc(F)c5)c(C(F)(F)F)c4)c3c2)o1 | 10.1 | 3.95 | 3.53 | 12.1 | 4.32 | -0.03 | -1.42 | 0.94 | -0.75 | 1.1
8 | c1cnn2ncc(-c3ccnc(Nc4ccc5c(c4)OCCO5)n3)c2c1 | 49.9 | 8.35 | 29.4 | 11.9 | 36.1 | 8.6 | 21.8 | 44.5 | 85.7 | 1.57
9 | Nc1nc(-c2ccccn2)c(-c2ccc3ncccc3n2)s1 | 6.84 | 2.47 | 2.12 | 4.02 | 8.59 | 1.06 | 2.46 | 2.04 | 4.58 | -1.79
10 | COc1cccc(-n2ncc3c(N/N=C/c4cccc(F)c4)ncnc32)c1 | 3.11 | 3.32 | 3.39 | 6.88 | 14.1 | -8.81 | -1.89 | -0.57 | 3.43 | 4.02
11 | CCn1c(-c2nonc2N)nc2c(C#CC(C)(C)O)nc(OC[C@@H](N)c3ccccc3)cc21 | -5.29 | 7.34 | 0.17 | -3.32 | 2.58 | 17.4 | 68.9 | -0.21 | -0.91 | 2.28
12 | NCc1ccc(-c2nc(-c3ccc(Cl)c(O)c3)c(-c3ccncc3)[nH]2)cc1 | -0.05 | 4.25 | 2.1 | 2.08 | 1.57 | 19.7 | 69 | 0.23 | 5.68 | 5.91
13 | CN(C)c1cc2c(Nc3ccc4nc(Cc5ccccc5)[nH]c4c3)ncnc2cn1 | 10.6 | 6.15 | 6.34 | 13.2 | -1.97 | 7.56 | 11.3 | 4.7 | 15.4 | 4.62
14 | CCn1c(-c2nonc2N)nc2c(C#CC(C)(C)O)nc(CN3CCCC3)cc21 | 3.04 | -0.39 | -1.2 | 1.71 | 0.63 | 0.61 | 5.17 | -0.03 | 2.57 | 2.94
15 | CCc1cccc(NC(=O)Nc2ccc(Oc3ccc4nc(NC(=O)OC)[nH]c4c3)cc2)c1 | 3.95 | 2.03 | 1.1 | 6.8 | 6.29 | 7.64 | 16.3 | 44.8 | 54.6 | -2.29
16 | CCCN1CCC=C(c2ccc(Nc3nc(Nc4ccccc4C(N)=O)c4cc[nH]c4n3)c(C)c2)C1 | 7.97 | 13.9 | 53.6 | 70.8 | 20.8 | 9 | 26.6 | 27.4 | 63.1 | 4.83
